Key:
Assay in all cases: DAPPL (digital affinity profiling via proximity ligation, sequencing); 10 mM Tris-HCl pH 7.5, 50 mM NaCl, 1 mM DTT, 4% glycerol, room temperature, 30 min; GST-TFs on glutathione beads, 16-mer random dsDNA library, 0.1% formaldehyde crosslink after washing; high values mean tight binding
FLI1 = target: T1, FLI1 (Homo sapiens, UniProt Q01543 1-452); details: protein: recombinant; tags: N-terminal GST; dsDNA, one strand shown
T1 sequence: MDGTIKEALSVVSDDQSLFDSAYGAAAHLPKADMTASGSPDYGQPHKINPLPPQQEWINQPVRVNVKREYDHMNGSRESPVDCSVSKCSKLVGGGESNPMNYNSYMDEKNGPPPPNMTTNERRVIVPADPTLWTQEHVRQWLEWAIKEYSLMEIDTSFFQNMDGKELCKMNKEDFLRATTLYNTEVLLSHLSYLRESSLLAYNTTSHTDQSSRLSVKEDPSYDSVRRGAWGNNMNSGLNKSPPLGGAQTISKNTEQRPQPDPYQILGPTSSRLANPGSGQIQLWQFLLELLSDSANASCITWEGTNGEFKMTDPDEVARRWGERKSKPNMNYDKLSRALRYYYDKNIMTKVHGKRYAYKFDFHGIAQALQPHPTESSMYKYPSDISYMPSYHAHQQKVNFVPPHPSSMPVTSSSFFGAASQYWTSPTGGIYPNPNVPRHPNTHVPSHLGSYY
In short: (§1)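 GST fusions of human transcription factors were expressed in yeast and captured with glutathione beads. Once given DNA barcodes and pooled alongside a tag-only sample, they were incubated for 30 min at room temperature with 200 nmole of a random double-stranded 16-mer DNA library in Tris/NaCl/DTT/glycerol buffer, then washed, crosslinked (0.1% formaldehyde), proximity-ligated, PCR-amplified and sequenced on an Illumina NextSeq500. The binding signal of each hexamer is its read frequency for a factor divided by its frequency for the tag-only sample.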

ELK1 = target: T2, ELK1 (Homo sapiens, UniProt P19419 1-428); details: protein: recombinant; tags: N-terminal GST; dsDNA, one strand shown
T2 sequence: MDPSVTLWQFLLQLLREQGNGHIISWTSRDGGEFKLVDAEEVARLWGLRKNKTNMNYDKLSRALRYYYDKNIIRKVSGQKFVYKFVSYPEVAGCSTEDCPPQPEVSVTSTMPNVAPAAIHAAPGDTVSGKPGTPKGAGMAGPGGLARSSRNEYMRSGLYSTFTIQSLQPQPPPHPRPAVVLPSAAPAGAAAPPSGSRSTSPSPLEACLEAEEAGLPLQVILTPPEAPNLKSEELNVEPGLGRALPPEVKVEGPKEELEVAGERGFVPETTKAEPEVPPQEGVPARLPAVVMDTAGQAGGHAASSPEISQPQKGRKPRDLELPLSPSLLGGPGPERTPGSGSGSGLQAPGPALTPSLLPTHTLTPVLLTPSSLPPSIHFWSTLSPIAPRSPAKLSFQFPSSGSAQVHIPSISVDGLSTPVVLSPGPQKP
In short: as §1

GABPA = target: T3, GABPA (Homo sapiens, UniProt Q06546 1-454); details: protein: recombinant; tags: N-terminal GST; dsDNA, one strand shown
T3 sequence: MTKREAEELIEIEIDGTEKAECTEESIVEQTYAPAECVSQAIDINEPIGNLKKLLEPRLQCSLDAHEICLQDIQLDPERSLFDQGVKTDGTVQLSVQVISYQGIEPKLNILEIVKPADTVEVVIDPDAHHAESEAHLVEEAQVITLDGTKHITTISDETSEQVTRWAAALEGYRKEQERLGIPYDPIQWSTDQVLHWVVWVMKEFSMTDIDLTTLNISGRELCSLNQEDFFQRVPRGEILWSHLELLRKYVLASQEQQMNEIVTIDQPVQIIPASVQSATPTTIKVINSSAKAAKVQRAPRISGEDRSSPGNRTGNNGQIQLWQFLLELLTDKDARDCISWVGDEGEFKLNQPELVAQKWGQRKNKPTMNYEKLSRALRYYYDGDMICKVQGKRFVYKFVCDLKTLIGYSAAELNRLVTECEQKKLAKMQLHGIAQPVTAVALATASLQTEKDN
In short: as §1

ERG = target: T4, ERG (Homo sapiens, UniProt P11308 1-479); details: protein: recombinant; tags: N-terminal GST; dsDNA, one strand shown
T4 sequence: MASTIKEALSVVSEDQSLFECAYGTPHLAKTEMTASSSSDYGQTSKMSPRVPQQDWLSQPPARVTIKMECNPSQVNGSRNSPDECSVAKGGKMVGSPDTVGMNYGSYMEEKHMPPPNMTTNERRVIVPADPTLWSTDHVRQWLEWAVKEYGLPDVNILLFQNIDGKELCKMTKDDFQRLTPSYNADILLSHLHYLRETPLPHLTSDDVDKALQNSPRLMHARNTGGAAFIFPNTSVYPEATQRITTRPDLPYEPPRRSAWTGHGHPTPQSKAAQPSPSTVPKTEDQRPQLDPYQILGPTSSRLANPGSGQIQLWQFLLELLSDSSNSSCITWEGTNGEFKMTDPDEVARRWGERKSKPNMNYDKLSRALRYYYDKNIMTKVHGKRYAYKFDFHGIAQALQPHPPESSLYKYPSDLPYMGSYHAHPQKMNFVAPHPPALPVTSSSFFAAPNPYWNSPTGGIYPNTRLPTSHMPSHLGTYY
In short: as §1

ELF1 = ELF1 (Homo sapiens, UniProt P32519 1-619); details: protein: recombinant; tags: N-terminal GST; dsDNA, one strand shown
In short: as §1

EHF = target: T5, EHF (Homo sapiens, UniProt Q9NZC4 1-300); details: protein: recombinant; tags: N-terminal GST; dsDNA, one strand shown
T5 sequence: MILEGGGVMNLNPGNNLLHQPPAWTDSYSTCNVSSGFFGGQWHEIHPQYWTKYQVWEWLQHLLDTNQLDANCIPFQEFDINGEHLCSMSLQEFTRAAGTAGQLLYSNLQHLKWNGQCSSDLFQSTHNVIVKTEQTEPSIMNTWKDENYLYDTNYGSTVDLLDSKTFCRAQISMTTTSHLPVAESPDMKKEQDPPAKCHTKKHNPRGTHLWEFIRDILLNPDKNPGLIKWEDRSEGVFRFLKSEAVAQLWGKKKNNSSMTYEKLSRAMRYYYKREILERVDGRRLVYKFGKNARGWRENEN
In short: as §1

SPI1 = SPI1 (Homo sapiens, UniProt P17947 1-270); details: protein: recombinant; tags: N-terminal GST; dsDNA, one strand shown
In short: as §1

SPIB = SPIB (Homo sapiens, UniProt Q01892 1-262); details: protein: recombinant; tags: N-terminal GST; dsDNA, one strand shown
In short: as §1

ELK3 = target: T6, ELK3 (Homo sapiens, UniProt P41970 1-407); details: protein: recombinant; tags: N-terminal GST; dsDNA, one strand shown
T6 sequence: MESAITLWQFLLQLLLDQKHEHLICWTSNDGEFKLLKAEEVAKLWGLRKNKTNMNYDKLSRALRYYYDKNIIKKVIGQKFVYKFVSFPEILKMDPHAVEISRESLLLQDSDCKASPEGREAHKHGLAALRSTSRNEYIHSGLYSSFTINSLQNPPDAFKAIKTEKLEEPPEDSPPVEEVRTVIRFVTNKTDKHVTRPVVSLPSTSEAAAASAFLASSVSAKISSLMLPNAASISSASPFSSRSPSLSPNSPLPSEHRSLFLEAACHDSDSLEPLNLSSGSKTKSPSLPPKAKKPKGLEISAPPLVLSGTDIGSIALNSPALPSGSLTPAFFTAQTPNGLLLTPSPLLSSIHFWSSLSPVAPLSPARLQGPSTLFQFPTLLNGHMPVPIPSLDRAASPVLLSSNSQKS
In short: as §1

FEV = target: T7, FEV (Homo sapiens, UniProt Q99581 1-238); details: protein: recombinant; tags: N-terminal GST; dsDNA, one strand shown
T7 sequence: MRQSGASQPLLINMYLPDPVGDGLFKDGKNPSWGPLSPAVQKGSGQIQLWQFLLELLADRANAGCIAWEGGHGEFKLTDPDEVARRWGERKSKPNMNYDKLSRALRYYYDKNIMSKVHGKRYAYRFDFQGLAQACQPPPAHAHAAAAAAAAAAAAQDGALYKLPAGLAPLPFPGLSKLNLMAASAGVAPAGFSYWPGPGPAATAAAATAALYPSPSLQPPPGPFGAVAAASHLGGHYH
In short: as §1

ETV5 = ETV5 (Homo sapiens, UniProt P41161 1-510); details: protein: recombinant; tags: N-terminal GST; dsDNA, one strand shown
In short: as §1

HSF1 = HSF1 (Homo sapiens, UniProt Q00613 1-529); details: protein: recombinant; tags: N-terminal GST; chain copies: 3; dsDNA, one strand shown
In short: as §1

SPIC = target: T8, SPIC (Homo sapiens, UniProt Q8N5J4 1-248); details: protein: recombinant; tags: N-terminal GST; dsDNA, one strand shown
T8 sequence: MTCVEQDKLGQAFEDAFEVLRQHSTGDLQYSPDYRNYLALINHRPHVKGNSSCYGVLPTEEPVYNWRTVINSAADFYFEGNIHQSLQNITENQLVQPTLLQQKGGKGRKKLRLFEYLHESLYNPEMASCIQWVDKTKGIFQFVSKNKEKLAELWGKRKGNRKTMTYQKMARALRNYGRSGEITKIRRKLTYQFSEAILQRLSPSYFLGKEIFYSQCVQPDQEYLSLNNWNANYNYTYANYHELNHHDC
In short: as §1

ELF4 = ELF4 (Homo sapiens, UniProt Q99607 1-663); details: protein: recombinant; tags: N-terminal GST; dsDNA, one strand shown
In short: as §1

ELK4 = target: T9, ELK4 (Homo sapiens, UniProt P28324-2 1-405); details: protein: recombinant; tags: N-terminal GST; dsDNA, one strand shown
T9 sequence: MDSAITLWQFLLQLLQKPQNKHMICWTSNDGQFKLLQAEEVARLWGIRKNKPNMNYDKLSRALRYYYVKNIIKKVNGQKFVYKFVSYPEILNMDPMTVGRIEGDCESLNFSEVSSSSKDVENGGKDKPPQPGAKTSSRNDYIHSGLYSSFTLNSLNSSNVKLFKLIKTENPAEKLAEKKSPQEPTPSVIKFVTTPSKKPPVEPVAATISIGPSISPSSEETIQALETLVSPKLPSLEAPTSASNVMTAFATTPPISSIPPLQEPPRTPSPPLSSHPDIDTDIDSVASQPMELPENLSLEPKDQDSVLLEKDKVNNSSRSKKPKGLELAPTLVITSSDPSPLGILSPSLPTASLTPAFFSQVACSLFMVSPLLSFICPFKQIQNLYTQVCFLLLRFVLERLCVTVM
In short: as §1

ETV2 = target: T10, ETV2 (Homo sapiens, UniProt O00321 1-342); details: protein: recombinant; tags: N-terminal GST; dsDNA, one strand shown
T10 sequence: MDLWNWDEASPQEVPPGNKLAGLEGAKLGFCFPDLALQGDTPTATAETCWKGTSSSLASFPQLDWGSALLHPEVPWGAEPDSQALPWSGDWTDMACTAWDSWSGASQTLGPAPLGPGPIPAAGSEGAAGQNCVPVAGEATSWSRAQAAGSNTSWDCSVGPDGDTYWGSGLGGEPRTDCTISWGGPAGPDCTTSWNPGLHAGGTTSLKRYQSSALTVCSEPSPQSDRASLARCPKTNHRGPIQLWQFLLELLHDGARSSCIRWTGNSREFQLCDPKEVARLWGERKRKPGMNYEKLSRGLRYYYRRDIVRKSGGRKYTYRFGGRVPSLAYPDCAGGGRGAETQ
In short: as §1

ELF3 = target: T11, ELF3 (Homo sapiens, UniProt P78545 1-371); details: protein: recombinant; tags: N-terminal GST; dsDNA, one strand shown
T11 sequence: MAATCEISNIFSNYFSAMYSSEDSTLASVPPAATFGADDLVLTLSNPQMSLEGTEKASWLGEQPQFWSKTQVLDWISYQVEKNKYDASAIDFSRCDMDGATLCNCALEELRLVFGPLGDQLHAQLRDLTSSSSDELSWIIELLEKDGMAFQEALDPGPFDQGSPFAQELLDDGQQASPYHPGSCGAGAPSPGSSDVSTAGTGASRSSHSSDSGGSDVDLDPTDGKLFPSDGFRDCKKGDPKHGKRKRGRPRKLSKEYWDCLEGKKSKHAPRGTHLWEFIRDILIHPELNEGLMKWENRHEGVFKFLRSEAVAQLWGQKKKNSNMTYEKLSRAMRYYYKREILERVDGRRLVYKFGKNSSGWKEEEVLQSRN
In short: as §1

ETV1 = ETV1 (Homo sapiens, UniProt P50549 1-477); details: protein: recombinant; tags: N-terminal GST; dsDNA, one strand shown
In short: as §1

HSF1, sequence (Q00613 whole entry): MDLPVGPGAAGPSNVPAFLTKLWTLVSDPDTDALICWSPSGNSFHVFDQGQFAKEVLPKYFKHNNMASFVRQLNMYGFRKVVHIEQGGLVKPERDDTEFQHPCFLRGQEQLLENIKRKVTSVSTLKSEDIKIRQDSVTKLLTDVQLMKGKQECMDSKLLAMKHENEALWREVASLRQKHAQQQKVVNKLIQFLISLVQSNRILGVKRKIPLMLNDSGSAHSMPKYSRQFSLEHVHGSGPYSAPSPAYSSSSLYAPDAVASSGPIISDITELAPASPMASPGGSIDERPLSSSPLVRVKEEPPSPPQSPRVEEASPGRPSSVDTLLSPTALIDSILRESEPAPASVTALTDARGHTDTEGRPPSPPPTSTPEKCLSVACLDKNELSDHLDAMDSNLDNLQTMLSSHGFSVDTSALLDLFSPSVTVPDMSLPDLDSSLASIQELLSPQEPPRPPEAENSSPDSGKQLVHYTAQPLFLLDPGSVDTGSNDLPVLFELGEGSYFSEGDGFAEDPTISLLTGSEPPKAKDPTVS
ETV1, sequence (P50549 whole entry): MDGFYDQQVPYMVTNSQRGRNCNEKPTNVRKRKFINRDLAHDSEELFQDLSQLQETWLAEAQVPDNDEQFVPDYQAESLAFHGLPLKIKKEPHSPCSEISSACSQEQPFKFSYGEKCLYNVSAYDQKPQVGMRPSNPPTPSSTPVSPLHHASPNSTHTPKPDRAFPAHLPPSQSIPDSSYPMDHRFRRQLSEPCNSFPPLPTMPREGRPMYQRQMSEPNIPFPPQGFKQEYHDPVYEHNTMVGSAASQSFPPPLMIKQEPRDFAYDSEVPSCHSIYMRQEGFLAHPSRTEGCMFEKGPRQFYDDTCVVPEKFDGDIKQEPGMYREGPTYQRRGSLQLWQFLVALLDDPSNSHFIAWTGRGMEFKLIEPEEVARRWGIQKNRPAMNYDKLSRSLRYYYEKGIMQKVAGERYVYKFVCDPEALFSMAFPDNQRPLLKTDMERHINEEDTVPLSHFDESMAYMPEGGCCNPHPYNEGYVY
ELF1, sequence (P32519 whole entry): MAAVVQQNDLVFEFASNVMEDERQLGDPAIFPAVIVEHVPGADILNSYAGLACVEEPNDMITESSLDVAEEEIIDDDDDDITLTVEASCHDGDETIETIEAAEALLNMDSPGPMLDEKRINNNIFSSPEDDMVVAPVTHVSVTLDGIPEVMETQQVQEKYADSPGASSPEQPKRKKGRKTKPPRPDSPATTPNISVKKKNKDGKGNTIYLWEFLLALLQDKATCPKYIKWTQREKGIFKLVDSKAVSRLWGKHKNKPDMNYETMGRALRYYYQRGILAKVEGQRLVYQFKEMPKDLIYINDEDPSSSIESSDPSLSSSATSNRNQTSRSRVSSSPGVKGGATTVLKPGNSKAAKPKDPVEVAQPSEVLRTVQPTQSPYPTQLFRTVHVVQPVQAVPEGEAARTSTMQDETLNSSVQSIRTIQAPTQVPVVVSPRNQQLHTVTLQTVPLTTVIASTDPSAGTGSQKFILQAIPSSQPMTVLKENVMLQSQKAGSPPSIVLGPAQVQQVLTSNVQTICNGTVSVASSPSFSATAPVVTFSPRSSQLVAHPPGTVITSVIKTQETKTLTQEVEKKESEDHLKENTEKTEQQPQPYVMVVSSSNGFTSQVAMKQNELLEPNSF
ELF4, sequence (Q99607 whole entry): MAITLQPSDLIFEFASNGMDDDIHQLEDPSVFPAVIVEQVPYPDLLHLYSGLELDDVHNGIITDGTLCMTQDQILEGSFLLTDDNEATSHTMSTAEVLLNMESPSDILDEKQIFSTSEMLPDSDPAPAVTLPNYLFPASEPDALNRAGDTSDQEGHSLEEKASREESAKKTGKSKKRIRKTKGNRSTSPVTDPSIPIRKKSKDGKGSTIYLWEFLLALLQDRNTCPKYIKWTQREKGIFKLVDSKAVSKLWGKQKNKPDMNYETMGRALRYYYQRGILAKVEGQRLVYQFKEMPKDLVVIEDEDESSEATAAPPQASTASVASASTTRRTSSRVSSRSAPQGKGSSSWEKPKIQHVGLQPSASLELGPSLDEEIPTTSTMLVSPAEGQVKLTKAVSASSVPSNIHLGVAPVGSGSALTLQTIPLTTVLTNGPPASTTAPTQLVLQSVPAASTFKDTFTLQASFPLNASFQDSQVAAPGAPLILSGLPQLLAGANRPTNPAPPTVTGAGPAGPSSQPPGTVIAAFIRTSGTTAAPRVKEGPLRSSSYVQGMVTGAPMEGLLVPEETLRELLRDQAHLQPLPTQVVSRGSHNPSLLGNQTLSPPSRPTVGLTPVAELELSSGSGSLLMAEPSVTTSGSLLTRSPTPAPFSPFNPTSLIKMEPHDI
SPIB, sequence (Q01892 whole entry): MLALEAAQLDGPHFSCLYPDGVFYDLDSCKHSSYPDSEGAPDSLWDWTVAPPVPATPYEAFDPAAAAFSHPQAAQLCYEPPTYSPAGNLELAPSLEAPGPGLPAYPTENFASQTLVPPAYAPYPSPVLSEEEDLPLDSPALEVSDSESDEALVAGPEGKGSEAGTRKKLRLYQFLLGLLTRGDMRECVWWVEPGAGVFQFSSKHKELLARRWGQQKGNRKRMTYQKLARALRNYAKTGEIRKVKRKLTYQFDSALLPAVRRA
ETV5, sequence (P41161 whole entry): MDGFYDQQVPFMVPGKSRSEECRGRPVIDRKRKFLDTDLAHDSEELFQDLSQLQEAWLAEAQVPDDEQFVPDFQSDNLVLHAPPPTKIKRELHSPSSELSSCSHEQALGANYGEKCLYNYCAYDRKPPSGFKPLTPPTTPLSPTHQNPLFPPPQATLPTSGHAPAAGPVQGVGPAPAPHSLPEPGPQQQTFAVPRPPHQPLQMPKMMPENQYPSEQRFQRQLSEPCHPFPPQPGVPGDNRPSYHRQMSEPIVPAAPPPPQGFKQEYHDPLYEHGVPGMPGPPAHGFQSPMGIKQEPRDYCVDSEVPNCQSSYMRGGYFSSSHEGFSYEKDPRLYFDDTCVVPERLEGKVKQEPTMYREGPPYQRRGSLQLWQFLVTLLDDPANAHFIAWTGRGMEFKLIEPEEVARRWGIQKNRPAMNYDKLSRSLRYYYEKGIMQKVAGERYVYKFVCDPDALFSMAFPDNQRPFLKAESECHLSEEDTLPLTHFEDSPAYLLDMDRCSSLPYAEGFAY

Sequence	binding signal (FLI1)	binding signal (ELK1)	binding signal (GABPA)	binding signal (ERG)	binding signal (ELF1)	binding signal (EHF)	binding signal (SPI1)	binding signal (SPIB)	binding signal (ELK3)	binding signal (FEV)	binding signal (ETV5)	binding signal (HSF1)	binding signal (SPIC)	binding signal (ELF4)	binding signal (ELK4)	binding signal (ETV2)	binding signal (ELF3)	binding signal (ETV1)
TCGCAC	1.11 fold enrichment (6-mer frequency, TF over GST control)	1.1 fold enrichment (6-mer frequency, TF over GST control)	1.09 fold enrichment (6-mer frequency, TF over GST control)	1.07 fold enrichment (6-mer frequency, TF over GST control)	1.13 fold enrichment (6-mer frequency, TF over GST control)	1.06 fold enrichment (6-mer frequency, TF over GST control)	1.13 fold enrichment (6-mer frequency, TF over GST control)	1.02 fold enrichment (6-mer frequency, TF over GST control)	1.02 fold enrichment (6-mer frequency, TF over GST control)	1.12 fold enrichment (6-mer frequency, TF over GST control)	1.01 fold enrichment (6-mer frequency, TF over GST control)	1.03 fold enrichment (6-mer frequency, TF over GST control)	1.06 fold enrichment (6-mer frequency, TF over GST control)	1.13 fold enrichment (6-mer frequency, TF over GST control)	1.08 fold enrichment (6-mer frequency, TF over GST control)	1.07 fold enrichment (6-mer frequency, TF over GST control)	1.18 fold enrichment (6-mer frequency, TF over GST control)	1.04 fold enrichment (6-mer frequency, TF over GST control)
GTAACT	1.31 fold enrichment (6-mer frequency, TF over GST control)	1.25 fold enrichment (6-mer frequency, TF over GST control)	1.22 fold enrichment (6-mer frequency, TF over GST control)	1.25 fold enrichment (6-mer frequency, TF over GST control)	1.22 fold enrichment (6-mer frequency, TF over GST control)	1.21 fold enrichment (6-mer frequency, TF over GST control)	1.35 fold enrichment (6-mer frequency, TF over GST control)	1.28 fold enrichment (6-mer frequency, TF over GST control)	1.11 fold enrichment (6-mer frequency, TF over GST control)	1.18 fold enrichment (6-mer frequency, TF over GST control)	1.21 fold enrichment (6-mer frequency, TF over GST control)	1.02 fold enrichment (6-mer frequency, TF over GST control)	1.37 fold enrichment (6-mer frequency, TF over GST control)	1.27 fold enrichment (6-mer frequency, TF over GST control)	1.26 fold enrichment (6-mer frequency, TF over GST control)	1.2 fold enrichment (6-mer frequency, TF over GST control)	1.16 fold enrichment (6-mer frequency, TF over GST control)	1.16 fold enrichment (6-mer frequency, TF over GST control)

Reference: article PMC7862700, “An all-to-all approach to the identification of sequence-specific readers for epigenetic DNA modifications on cytosine”
